# Measurements reported in the OligoGym collection.
# Molecular target: RAB28
# Assay: pooled miR-30 sensor sort-seq; sequence = guide strand
# Settings: shRNA
# Also: reference of the scale not given here.
row,Sequence,sensor-assay potency score (higher = more potent)
1,TATTGTTCGCATATGCTCCAAA,-0.803
2,ATTTGTAATATCATATACCAAG,-1.51
3,TTATTGTTCGCATATGCTCCAA,-0.667
4,TAACAGTCCTTGACATAGGTTC,-0.143
5,TTTGTTTGTACTGTTTCCCAAA,-0.914
6,TTTGATAATTTGTAATATCATA,-1.64
7,TTGAAGGGTAACATTCAAGTTT,-0.65
8,TTATCCAACATTTTGCCTCCTA,0.54
9,TAGTTAAGGAGGTCTTCCCGGA,-0.69
10,TTAACAGTCCTTGACATAGGTT,-0.695
11,TATTTATCCAACATTTTGCCTC,-0.421

# Molecular target: RAB3D
# Assay: as above
# Settings: shRNA
row,Sequence,sensor-assay potency score (higher = more potent)
1,TTCACATTGATGTTCTCCTTGG,-0.53
2,TAGCAGTTTGAACATATAGTCG,-0.969
3,TTGACCTTGAAATCGATGCCCA,-0.115
4,TTGCTGCCTGAGCTGGAGCTGG,-1.52
5,TTGGAATCCAGAAAGTTCGTGG,0.567
6,TATAGTCGAAGTTCTGATCTGC,0.851
7,TTCTGATCTGCTGCATCCCGTG,-1.02
8,TATCAGTAGCAGTTTGAACATA,-1.09
9,TGAACCATCTTCCACCAGCTTG,-1.09
10,TAAGCTAGAAGGCACCACGGAT,-0.984
11,TTGATGTTCTCCTTGGCACTGG,-0.145
12,TTGAACATATAGTCGAAGTTCT,0.33

# Molecular target: RAB3GAP2
# Assay: as above
# Settings: shRNA
row,Sequence,sensor-assay potency score (higher = more potent)
1,TAAAACACAATCTTGGAGCCAG,0.291
2,TTTATTCCACTGAACAACGTAC,-0.27
3,TTTGCTGTGAAGCAGAGTCTGA,-0.886
4,TTCTGTGGGATCTTTGACCTTT,0.671
5,TTATTTACTAGTTTAGCTGTTG,0.0265
6,TTGACTGACAGACTCATAGAGT,-0.525
7,TTCAGTGTTTTGAAGGTCCTGG,-0.334
8,TTAATTGACTGACAGACTCATA,-0.923
9,TTCAAGTGTTCTATTGACCTAA,0.6
10,TATGAGACAATCCTCCAGCTGT,-0.612
11,TTACAGGCAACACACCATCTTT,-1.36

# Molecular target: RABGEF1
# Assay: as above
# Settings: shRNA
row,Sequence,sensor-assay potency score (higher = more potent)
1,TTTCTTGCACAGGAGATCCGAT,-0.404
2,TTAGTTACATTCTAGATCCCAA,0.187
3,TTGGCTTCATTCATGATCCTTT,0.202
4,TTATCTTCTCGACTCTTTCTGG,-0.279
5,TTCTTTTCTTCAAACTTGGAGA,-0.783
